Assay results from PubChem BioAssay (Tox21).
Active and inactive are the calls of the source. Calls come from the whole dose curve.

Assay: qHTS assay to identify small molecule agonists of the sonic hedgehog signaling (Shh) pathway (AID 1259368);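 note: NIH/3T3-derived 3T3Gli1-Luc cells carrying a stable Gli1-driven firefly luciferase reporter; nearly all actives have a fitted effect of over 15% in size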
Conditions: NIH/3T3 Gli1-Luc reporter, luciferase, 24 h, stronger effect = higher value; series mostly up to 92.4 µM; activity change: at the top concentration
Text: National Center for Advancing Translational Sciences [NCATS]
NIH Chemical Genomics Center [NCGC]
U.S. Environmental Protection Agency [EPA]
National Institutes of Environmental Health Sciences [NIEHS]
National Toxicology Program [NTP]
The sonic hedgehog (Shh) pathway is essential for normal embryonic development. Dysregulation of the Shh pathway can cause severe developmental defects in organs. Therefore chemicals that interfere with the pathway are potential developmental toxicants. A cell line designated 3T3Gli1-Luc (DMB/OARSA/CFSAN/FDA, Laurel, MD), a NIH/3T3 derived clone containing stably integrated Gli1-Luc reporter is used to detect chemical interference of the Shh pathway, by changes in the expression of the firefly Luc gene under the control of the Gli1 transcriptional response element. This cell line was used to screen Tox21 libraries for identifying and prioritizing the potential developmental toxicants that interfere Shh pathway.
3T3 Gli1-Luc cells were dispensed at 2,000 per well in 5uL of culture medium into white solid bottom 1536-well plates (Greiner Bio-One, Monroe, NC) using a Multidrop Combi (Thermo Scientific, Waltham, MA) dispenser. The assay plates were incubated at 37 C and 5% CO2 for 4hr, and then 23nL of compounds dissolved in DMSO and positive control were transferred using a Pintool station (Wako, San Diego, CA). The assay plates were incubated at 37C and 5% CO2 for 24hr. For luciferase read, 4uL of Amplite Luciferase reporter gene assay reagent (AAT Bioquest, Inc. Sunnyvale, CA) was added to each well of the assay plates using Flying Reagent Dispenser (FRD, Aurora Discovery, San Diego, CA) and incubated at room temperature for 30min. The luminescence signal was measured using a ViewLux plate reader (Perkin Elmer, Shelton, CT).
% is set by controls: 0 for no effect and ±100 for the full control effect.

**Q.** Which “activity change” value does the source give for `c1ccc(B(c2ccccc2)c2ccccc2)cc1` here?
**A.** 1.63% (inactive)

**Q.** With `Cc1c(N)cccc1Cl` as the compound, how does the “activity change” value read?
**A.** -0.399% (inactive)

**Q.** Which “activity change” value does the source give for `CN(C)CC/C=C1/c2ccccc2COc2ccc(CC(=O)O)cc21` here?
**A.** 1.99% [at 42.5 µM] (inactive)

**Q.** With `O=C1c2ccccc2C(=O)c2cc(Cl)ccc21` as the compound, how does the activity change read?
**A.** 1.3% [at 8.39 µM] (inactive)

**Q.** For `CCC(C)C(=O)OCCc1ccccc1` (stereo not given), which “activity change” value is on record?
**A.** -0.51% (inactive)

**Q.** With `CCC/C=C(\C=O)CC` as the compound, how does the “activity change” value read?
**A.** -0.419% (inactive)

**Q.** Which “activity change” value does the source give for `COc1cc(OC)nc(O[C@H](C(=O)O)C(OC)(c2ccccc2)c2ccccc2)n1` here?
**A.** -0.675% [at 42.5 µM] (inactive)

**Q.** With `Cc1cc(-c2ccccc2)nnc1NCCN1CCOCC1` as the compound, how does the “activity change” value read?
**A.** 1.37% [at 42.5 µM] (inactive)

**Q.** For `C=CC(=O)CCCCC`, which “activity change” value is on record?
**A.** 0.676% (inactive)

**Q.** With `c1ccc2cnccc2c1` as the compound, how does the “activity change” value read?
**A.** -0.821% (inactive)

**Q.** With `CC(C)COC(=O)c1ccccc1` as the compound, how does the “activity change” value read?
**A.** -1.59% (inactive)

**Q.** With `CCOc1cccc(N)c1` as the compound, how does the “activity change” value read?
**A.** 0.56% (inactive)

**Q.** Which “activity change” value does the source give for `Cn1nnc2c(C(N)=O)ncn2c1=O` here?
**A.** 0.0244% [at 42.5 µM] (inactive)

**Q.** For `CCCCCCCCCCCCCCCCCC#N`, which “activity change” value is on record?
**A.** 0.105% (inactive)

**Q.** Which “activity change” value does the source give for `COc1cc2c(cc1OC)C(=O)C(CC1CCN(Cc3ccccc3)CC1)C2` (stereo not given) here?
**A.** -0.325% [at 42.5 µM] (inactive)

**Q.** With `CC(=O)O[Si](C)(OC(C)=O)OC(C)=O` as the compound, how does the “activity change” value read?
**A.** 1.22% (inactive)

**Q.** Which “activity change” value does the source give for `CC(C)CCOC(=O)c1ccccc1` here?
**A.** -0.436% (inactive)

**Q.** For `COP(=O)(O)OP(=O)(O)OC`, which “activity change” value is on record?
**A.** 0.021% (inactive)

**Q.** For `COc1nc(N)nc2nc[nH]c12`, which “activity change” value is on record?
**A.** -1.31% (inactive)

**Q.** For `CC(N)CCCC(C)(C)O` (stereo not given), which “activity change” value is on record?
**A.** 0.415% [at 42.5 µM] (inactive)

**Q.** Which “activity change” value does the source give for `Cc1ccccc1C(N)=O` here?
**A.** 1.14% (inactive)

**Q.** For `COc1ccc(CCO)cc1`, which “activity change” value is on record?
**A.** -1.24% (inactive)

**Q.** For `CC1=C(C(=O)O)N2C(=O)[C@@H](NC(=O)[C@H](N)C3=CCC=CC3)[C@H]2SC1`, which “activity change” value is on record?
**A.** 1.17% [at 42.5 µM] (inactive)

**Q.** For `CN(C)CCN(C)CCO`, which “activity change” value is on record?
**A.** 0.0492% (inactive)

**Q.** With `CC1=C(C(=O)O)N2C(=O)[C@@H](NC(=O)[C@H](N)c3ccccc3)[C@H]2SC1` as the compound, how does the “activity change” value read?
**A.** -0.168% [at 42.5 µM] (inactive)

**Q.** With `C/C(CC(C)C)=N\O` as the compound, how does the “activity change” value read?
**A.** 1.39% (inactive)

**Q.** Which “activity change” value does the source give for `CC(C)OC(=O)CCC(=O)OC(C)C` here?
**A.** 0.049% (inactive)

**Q.** For `CC(=O)OC(C)=O`, which “activity change” value is on record?
**A.** 0.694% (inactive)

**Q.** Which “activity change” value does the source give for `Cc1cccc(Cl)c1` here?
**A.** 0.428% (inactive)

**Q.** For `C=CCSSCCC`, which “activity change” value is on record?
**A.** 0.071% (inactive)

**Q.** With `COC(=O)/C=C\C(=O)O` as the compound, how does the “activity change” value read?
**A.** -0.192% (inactive)

**Q.** For `CC(Oc1cc(Cl)ccc1Cl)C(=O)O` (stereo not given), which “activity change” value is on record?
**A.** -0.0335% (inactive)

**Q.** With `CCCCCCCCCCOC(C)=O` as the compound, how does the “activity change” value read?
**A.** -0.174% (inactive)

**Q.** Which “activity change” value does the source give for `O=C1CCC(=O)N1Cl` here?
**A.** -0.395% (inactive)

**Q.** For `CC(=O)OCC(=O)Nc1cc(C#N)cc(NC(=O)COC(C)=O)c1Cl`, which “activity change” value is on record?
**A.** 0.0706% [at 42.5 µM] (inactive)

**Q.** For `c1ccc2c(CC3=NCCN3)cccc2c1`, which “activity change” value is on record?
**A.** -0.742% [at 42.5 µM] (inactive)

**Q.** For `CC1c2ccccc2CN1NC(=O)c1ccc(Cl)c(S(N)(=O)=O)c1` (stereo not given), which “activity change” value is on record?
**A.** -0.0247% [at 42.5 µM] (inactive)

**Q.** With `CCCCCCCCCOC(=O)c1ccccc1C(=O)OCCCCCCCCC` as the compound, how does the “activity change” value read?
**A.** -3.09% (inactive)

**Q.** With `CO/N=C(/C(=O)N[C@@H]1C(=O)N2C(C(=O)[O-])=C(C[n+]3ccn4ncccc43)CS[C@H]12)c1nsc(N)n1` as the compound, how does the “activity change” value read?
**A.** 0.0408% [at 42.5 µM] (inactive)

**Q.** For `Nc1nc(-c2ccccc2)c(Br)c(=O)[nH]1`, which “activity change” value is on record?
**A.** -2.69% [at 42.5 µM] (inactive)
